Laboratory results from PubChem BioAssay AID1948 (National Center for Advancing Translational Sciences (NCATS), 2009).
Screen size: about 110,000 compounds; about 20 (0.02%) were called active. About 2% were inconclusive and are not listed. The call rests on the fitted dose curve; in most records, active means well fitted activation curve with a large enough effect; inconclusive means small, poorly fitted or top-dose-only effect; inactive means no such curve, though single readings can be large or run the other way. What follows is part of a selection rich in actives, with near analogues and random picks from the rest.

assay: qHTS Assay for Compounds that Induce Erasure of Genomic Imprints; conditions: mouse ES Peg3-LacZ reporter, beta-gal luminescence, 40 h; series mostly up to 10.9 µM; activity change, positive = activation: at the top concentration;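 further: 0% = negative control wells on the plate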
Description: qHTS Assay for Compounds that Induce Erasure of Genomic Imprints NIH Chemical Genomics Center [NCGC] NIH Molecular Libraries Screening Centers Network [MLSCN] Assay Submitter (PI): JEFFRIES, SEAN, NCGC, University of Cambridge NCGC Peg3 Imprinting Assay Overview Genomic imprinting is the epigenetic process whereby genes are expressed in a parent of origin fashion. […] Unlike some forms of epigenetic silencing that can be overcome by overexpression of transcription factors, genomic imprinting stably represses the expression of one allele despite potentially high levels of expression from the other allele. […] During mouse embryonic day 11.5 imprints are erased in PGCs so that sex specific imprints can be reestablished during gametogenesis. Embryonic germ (EG) cells can be derived from developing PGCs at embryonic day 11.5 and these cells often lack genomic imprints. […] Embryonic stem (ES) cells are a cell type similar to EG cells in phenotype and transcriptional profile, yet ES cells maintain genomic imprints. This similarity between ES and EG cells prompted us to use ES cells to look for factors which could induce imprint erasure. To investigate the stability of genomic imprinting, ES cells were derived from mice with an insertion of a LacZ-Neomycin reporter construct in the Peg3 locus. Peg3 is an imprinted locus where gene expression is restricted to the paternal allele. […] Using LacZ expression we are able to monitor the state of the Peg3 imprint. In order to dissect the mechanisms involved in imprint erasure using a forward chemical genetics approach we developed a cell based phenotype assay using an endogenous silence imprinted locus. This assay utilizes maternally inherited Peg3LacZ-Neo ES cells by monitoring the LacZ expression from the normally silent Peg3 allele. To facilitate screening, high-density feeder-free ES cell culture has been optimized so that ES cells can be grown in 1536 for over four days without feeding or washes. The assay uses a luminescence based read out for LacZ activity and is a homogenous assay optimal for HTS.
NCGC Peg3 Imprinting Assay Protocol Summary ES cell lines were derived from blastocysts taken from Peg3LacZ-Neo x129 matings. Lines were sexed and genotyped for the Peg3LacZ-Neo allele. Female cells carrying the reporter allele were used in this study. Cells were derived on a layer of mouse embryonic fibroblasts and passaged multiple times before switching to feeder free culture. Cells were maintained feeder free on gelatin coated dishes in DMEM/F12 media supplemented with 15% FBS, 2mM L-glutamine, 100 units/ml penicillin, 100ug/ml streptomycin, 0.1mM MEM nonessential amino acids, 1mM sodium pyruvate, 0.1% sodium bicarbonate, 0.1mM 2-Mercaptoethanol, and 400 units/ml leukemia inhibitory factor (LIF) at 37C with 5% CO2. The assay was performed in 1536-well format. A single luminescence read was taken at the end of the assay and the data was normalized by plate to internal negative controls. Maximum efficacy and AC50 values were calculated from dose-response data using the standard Hill equation. 1536 well plates were filled with 0.5ul of 0.1% gelatin per well, spun down and incubated for at least 30 min at 37C. The ES cells were then trypsini Peg3 1536-well assay protocol: (1)Plate 0.5ul/well 0.1% gelatin in white tissue culture treated 1536-well plates, spin and incubate at 37C for at least 30 min. (2)Add 5ul/well (300 cells) of ES cell suspension from freshly trypsinized cells and incubate at 37C, 5% CO2 for 40 hours. (3)Add 5ul/well of freshly prepared BetaGlo solution and incubate at room temperature for 5 minutes. (4)Read luminescence on the ViewLux plate reader. Keywords Genomic Imprinting, Germ Cells, Embryonic Stem Cell, DNA Methylation, Peg3, qHTS, NIH roadmap, NCGC

Compound	activity change, positive = activation
CCSc1nnc(NC(=O)c2cc(=O)c3cc(C)c(C)cc3o2)s1	-10.3% (inactive)
Cc1cc2c(cc1C)C(c1cccc(OC(C)C)c1)CC(=O)N2 (configuration not stated)	-14.4% (inactive)
CCOc1ccc(CNC(=O)C2CCCN(c3nnc(C)c4c(C)n(-c5ccccc5)nc34)C2)cc1 (configuration not stated)	-17.4% (inactive)
Cc1nc2cnc(Nc3ccccc3)nc2n(C[C@H]2CCCO2)c1=O	-2.6% [at 60.7 µM] (inactive)
CCc1nnc(SCc2c(F)cccc2Cl)c2cc3sccc3n12	4.75% (inactive)
Cc1ccc(F)cc1NC(=O)CCSc1nc(-c2ccco2)cc(C(F)(F)F)n1	5.17% (inactive)
O=C(Nc1ccc2nc(SCCOc3ccccc3)sc2c1)c1ccco1	-16.3% (inactive)
O=C(c1cccs1)c1cn(CCOc2ccc(Cl)cc2)c2ccccc12	-14.8% (inactive)
CCc1nonc1NC(=O)c1oc2ccc(Cl)cc2c1C	-14.9% (inactive)
COc1ccc(CNc2nc(-c3ccc(Cl)cc3)nn2C(=O)c2ccccc2)cc1	-3.8% (inactive)
CCCCCn1c(CCCNC(=O)c2ccccc2OC)nc2ccccc21	-12.7% (inactive)
COc1ccc(OCc2ccc(-c3nc(C#N)c(N4CCN(c5ccccc5)CC4)o3)o2)cc1	-12.1% (inactive)
CCSc1ncc(Cl)c(C(=O)Nc2c(C(=O)c3ccccc3)oc3ccccc23)n1	-6.33% (inactive)
CCOc1ccc(OCC)c(NC(=O)c2cc(C)nc3c2c(C)nn3-c2cccc(Cl)c2C)c1	8.2% (inactive)
Cc1ccccc1NC(=O)Cn1c(=O)n(CCCCC(=O)NCc2ccccc2Cl)c(=O)c2ccccc21	-1.68% (inactive)
COc1ccc(N(CC(=O)NCCc2ccc(Cl)cc2)S(=O)(=O)c2c(C)nn(C)c2C)cc1	15.7% (inactive)
COCCCNC(=O)c1ccc(NC(=O)c2nsc3ccccc23)cc1	2.98% (inactive)
O=c1c(=O)n(Cc2c(F)cccc2Cl)ccn1Cc1ccccc1	-15.9% (inactive)
CCOC(=O)C1CCCN(C(=O)c2ccc3c(c2)sc2nc(-c4ccc(CC)cc4)cn23)C1 (configuration not stated)	-15.9% (inactive)
O=S(=O)(c1ccc2nc(N3CCN(c4cccc(Cl)c4)CC3)ccc2c1)N1CCCCC1	-6.86% (inactive)
CCOC(=O)c1ccccc1NC(=O)c1nn(-c2ccc(OC)c(Cl)c2)c(=O)c2c1c1ccccc1n2C	22.8% (inactive)
COc1ccc(CNc2nc(-c3ccc(Cl)cc3)nn2S(=O)(=O)c2ccc(C)cc2)cc1	-11.7% (inactive)
Cc1cccn2c(=O)c(C(=O)NC(C)c3ccccc3)cnc12 (configuration not stated)	-15.7% (inactive)
Cc1csc2nc(COC(=O)c3ccc(NC(=O)COc4ccccc4F)cc3)cc(=O)n12	-15.4% (inactive)
CCc1ccc(NC(=O)c2cc3c(=O)n(Cc4cccnc4)ccc3nc2C)cc1	-7.76% (inactive)
COc1ccccc1CNC(=O)NCc1noc2ccc(C)cc12	-12.8% (inactive)

Compound	activity change, positive = activation
O=C(Nc1ccc(F)cc1F)c1cnn(-c2ccc(F)cc2)c1-n1cccc1	4.84% (inactive)
Cc1cccc(CC(=O)Nc2cccc(-c3cn4cccnc4n3)c2)c1	27.8% (inactive)
Cc1nc2ccn(Cc3cccnc3)c(=O)c2cc1C(=O)N1CCN(c2ccccc2F)CC1	-12.9% (inactive)
Cc1c(NC(=O)C(C)(C)C)cccc1-c1nc2ccccc2s1	-11.3% (inactive)
CCOc1ccccc1NC(=O)CCS(=O)(=O)c1cccc2nsnc12	-4.98% (inactive)
Cn1cc(S(=O)(=O)N2CCCCCC2)cc1C(=O)N1CCN(c2ccc(F)cc2)CC1	-9.82% (inactive)
COc1ccccc1-n1c(-c2ccc(C)cc2)cn2c3c(=O)n(C)c(=O)n(C)c3nc12	9.66% (inactive)
CCOc1cc(-c2nnc(SCC(=O)NC3CCCC3)nc2-c2ccc(OC)c(OCC)c2)ccc1OC	-9.78% (inactive)
COc1ccc(OC)c(NC(=O)CSC2=Nc3ccccc3C3=NC(CC(=O)NCc4ccc(F)cc4)C(=O)N23)c1 (configuration not stated)	-6.91% (inactive)
Cc1ccc(OCC(=O)Nc2ccc(Cl)c(-c3nc4ccccc4[nH]3)c2)cc1C	-9.61% (inactive)
C[C@@]12CCC(=O)C=C1CC[C@H]1C2[C@@H](O)C[C@]2(C)[C@@H]1CC[C@@]2(O)C(=O)COC(=O)C1CCCC1 (some centres not stated)	-4.6% (inactive)
Cc1ccc(C)c(N2CCN(C(c3ccccc3)c3nnc(-c4ccccc4)o3)CC2)c1 (configuration not stated)	-8.5% (inactive)
Cc1cc(C)cc(Nc2ncnc3onc(-c4ccc(F)cc4)c23)c1	18.6% (inactive)
CCOC(=O)c1ccc(-c2ccc(/C=C(\C#N)C(=O)Nc3ccc(OCC)cc3)o2)cc1	-9.53% (inactive)
CSc1nc(=O)c2c(n1C)NC(=O)CC2c1ccccc1OC(C)C (configuration not stated)	-5.06% (inactive)
Cc1ccccc1C(=O)Nc1sc2c(c1C(=O)N1CCC(C)CC1)CCCC2	-10.6% (inactive)
CCOc1ccc(CCNC(=O)C2=C(C)C(=O)OC23CCC(C)CC3)cc1OCC (configuration not stated)	7.79% (inactive)
COc1cc(OC)c(NC(=O)c2nc(-c3ccncc3)no2)cc1Cl	1.79% (inactive)
CCCN(C(=O)Cn1cc(S(=O)(=O)N2CCN(c3ccccc3F)CC2)c2ccccc2c1=O)c1cccc(C)c1	-16.3% (inactive)
CCSc1nnc2c(n1)OC(c1ccc(OCC(=O)O)cc1)Nc1ccccc1-2 (configuration not stated)	-3.64% (inactive)
COc1cccc(Cn2c(CNS(=O)(=O)c3ccc(Cl)s3)nc3cccnc32)c1	5.91% (inactive)
COc1ccc(Cl)cc1S(=O)(=O)N1CCC(c2ccncc2)CC1	-15.5% (inactive)
CCOC(=O)c1cnc2c(C)cc(C)cc2c1Nc1ccc(N2CCOCC2)cc1	-14.4% (inactive)
O=c1cc(COc2cccc(C(F)(F)F)c2)nc2sc3c(n12)CCCC3	20.1% (inactive)
COC(=O)c1ccccc1NC(=O)c1ccc2c(=O)n3c(nc2c1)CCCCC3	-6.07% (inactive)
CCC(=O)N1CCc2cc(S(=O)(=O)NC(C(=O)Nc3ccc(C(C)=O)cc3)C(C)C)ccc21 (configuration not stated)	-8.36% (inactive)
